What is called inhibition is the drop in the measured response relative to a control, in per cent.

The target of assay [1] is Serine/threonine-protein kinase 26 (Homo sapiens) (UniProt Q9P289). To be noted: at 1 µM.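 Further: mean inhibition of MST4 kinase activity, reported from the GSK PKIS inhibitor-set screening panel.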
The target in assay [2] is Serine/threonine-protein kinase PAK 1 (Homo sapiens) (UniProt Q13153). To be noted: at 0.1 µM.
The target is the same in assay [3]. The following applies: at 1 µM.
For assay [4], the target named is Serine/threonine-protein kinase PAK 2 (Homo sapiens) (UniProt Q13177). The following applies: at 0.1 µM.
The target is the same in assay [5]. The following applies: at 1 µM.
For assay [6], the target named is Serine/threonine-protein kinase PAK 3 (Homo sapiens) (UniProt O75914). To be noted: at 0.1 µM.
Assay [7] shares this target. To be noted: at 1 µM.
Assay [8] deals with Serine/threonine-protein kinase PAK 5 (Homo sapiens) (UniProt Q9P286). The following applies: at 0.1 µM.
Assay [9] has the same target. To be noted: at 1 µM.
In assay [10] the target is Serine/threonine-protein kinase PAK 6 (Homo sapiens) (UniProt Q9NQU5). To be noted: at 0.1 µM.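 Further: mean PAK6 inhibition reported from the GSK PKIS screen.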

Structures are written as SMILES.

Sequence of Serine/threonine-protein kinase PAK 3 (Homo sapiens) (O75914 whole entry, looked up): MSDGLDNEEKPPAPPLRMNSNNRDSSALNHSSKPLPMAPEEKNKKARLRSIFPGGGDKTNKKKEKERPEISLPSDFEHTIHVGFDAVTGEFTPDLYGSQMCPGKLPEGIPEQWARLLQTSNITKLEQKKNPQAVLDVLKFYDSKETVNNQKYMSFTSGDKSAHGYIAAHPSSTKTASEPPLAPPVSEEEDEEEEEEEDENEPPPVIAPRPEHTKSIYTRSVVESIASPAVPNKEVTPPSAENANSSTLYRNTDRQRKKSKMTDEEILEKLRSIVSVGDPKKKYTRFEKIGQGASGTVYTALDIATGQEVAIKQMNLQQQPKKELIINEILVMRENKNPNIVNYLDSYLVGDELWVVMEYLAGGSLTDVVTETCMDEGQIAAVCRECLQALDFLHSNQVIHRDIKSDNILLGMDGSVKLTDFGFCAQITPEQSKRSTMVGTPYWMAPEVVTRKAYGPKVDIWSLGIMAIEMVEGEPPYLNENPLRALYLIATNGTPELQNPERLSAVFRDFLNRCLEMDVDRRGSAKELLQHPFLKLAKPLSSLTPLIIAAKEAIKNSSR
Sequence of Serine/threonine-protein kinase PAK 2 (Homo sapiens) (Q13177 whole entry): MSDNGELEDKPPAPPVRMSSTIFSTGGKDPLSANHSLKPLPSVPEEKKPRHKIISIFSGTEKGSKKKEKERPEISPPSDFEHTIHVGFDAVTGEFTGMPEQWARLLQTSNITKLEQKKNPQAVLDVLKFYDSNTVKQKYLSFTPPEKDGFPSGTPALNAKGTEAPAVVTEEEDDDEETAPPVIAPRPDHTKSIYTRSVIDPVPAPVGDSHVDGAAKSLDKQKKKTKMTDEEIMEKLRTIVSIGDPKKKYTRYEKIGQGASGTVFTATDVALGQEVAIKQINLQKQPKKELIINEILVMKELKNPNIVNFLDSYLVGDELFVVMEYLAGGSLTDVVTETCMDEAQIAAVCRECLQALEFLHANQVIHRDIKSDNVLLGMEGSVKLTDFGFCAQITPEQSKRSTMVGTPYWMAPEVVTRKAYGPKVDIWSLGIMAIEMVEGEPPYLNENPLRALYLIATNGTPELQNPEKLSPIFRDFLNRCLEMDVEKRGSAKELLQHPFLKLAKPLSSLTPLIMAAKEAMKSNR
Sequence of Serine/threonine-protein kinase PAK 6 (Homo sapiens) (Q9NQU5 whole entry, looked up): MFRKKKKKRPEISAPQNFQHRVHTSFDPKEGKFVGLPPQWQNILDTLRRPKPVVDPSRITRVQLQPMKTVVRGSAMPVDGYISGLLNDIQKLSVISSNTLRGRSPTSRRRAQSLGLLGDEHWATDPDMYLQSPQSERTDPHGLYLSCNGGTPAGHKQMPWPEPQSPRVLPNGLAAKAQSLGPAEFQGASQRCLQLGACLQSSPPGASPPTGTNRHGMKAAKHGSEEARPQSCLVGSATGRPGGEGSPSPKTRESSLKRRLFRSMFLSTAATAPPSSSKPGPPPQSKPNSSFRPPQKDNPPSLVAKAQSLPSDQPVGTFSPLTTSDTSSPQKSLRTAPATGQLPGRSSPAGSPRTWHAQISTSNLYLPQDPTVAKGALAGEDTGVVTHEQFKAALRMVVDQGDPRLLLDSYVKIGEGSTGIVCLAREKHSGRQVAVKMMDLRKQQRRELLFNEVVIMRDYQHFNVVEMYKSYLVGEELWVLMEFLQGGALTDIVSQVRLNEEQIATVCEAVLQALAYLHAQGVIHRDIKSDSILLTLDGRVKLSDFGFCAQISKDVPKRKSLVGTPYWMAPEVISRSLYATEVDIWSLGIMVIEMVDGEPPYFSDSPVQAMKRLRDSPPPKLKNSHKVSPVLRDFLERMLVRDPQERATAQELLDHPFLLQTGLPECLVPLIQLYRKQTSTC
Sequence of Serine/threonine-protein kinase PAK 1 (Homo sapiens) (Q13153 whole entry): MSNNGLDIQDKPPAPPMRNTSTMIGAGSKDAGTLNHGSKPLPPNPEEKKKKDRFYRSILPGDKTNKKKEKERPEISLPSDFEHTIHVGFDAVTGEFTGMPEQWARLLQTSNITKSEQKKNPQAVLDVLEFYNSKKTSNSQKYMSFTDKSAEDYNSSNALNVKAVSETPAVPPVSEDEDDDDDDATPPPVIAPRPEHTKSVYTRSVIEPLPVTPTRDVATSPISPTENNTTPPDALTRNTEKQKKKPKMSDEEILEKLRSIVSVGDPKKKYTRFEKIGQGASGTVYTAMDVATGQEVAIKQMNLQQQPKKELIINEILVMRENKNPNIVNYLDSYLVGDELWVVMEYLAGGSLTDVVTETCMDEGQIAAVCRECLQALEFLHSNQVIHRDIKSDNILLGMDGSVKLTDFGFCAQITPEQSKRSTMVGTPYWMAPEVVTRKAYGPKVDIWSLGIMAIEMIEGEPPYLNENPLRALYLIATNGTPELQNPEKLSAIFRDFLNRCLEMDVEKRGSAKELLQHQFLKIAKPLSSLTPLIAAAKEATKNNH
Sequence of Serine/threonine-protein kinase PAK 5 (Homo sapiens) (Q9P286 whole entry, looked up): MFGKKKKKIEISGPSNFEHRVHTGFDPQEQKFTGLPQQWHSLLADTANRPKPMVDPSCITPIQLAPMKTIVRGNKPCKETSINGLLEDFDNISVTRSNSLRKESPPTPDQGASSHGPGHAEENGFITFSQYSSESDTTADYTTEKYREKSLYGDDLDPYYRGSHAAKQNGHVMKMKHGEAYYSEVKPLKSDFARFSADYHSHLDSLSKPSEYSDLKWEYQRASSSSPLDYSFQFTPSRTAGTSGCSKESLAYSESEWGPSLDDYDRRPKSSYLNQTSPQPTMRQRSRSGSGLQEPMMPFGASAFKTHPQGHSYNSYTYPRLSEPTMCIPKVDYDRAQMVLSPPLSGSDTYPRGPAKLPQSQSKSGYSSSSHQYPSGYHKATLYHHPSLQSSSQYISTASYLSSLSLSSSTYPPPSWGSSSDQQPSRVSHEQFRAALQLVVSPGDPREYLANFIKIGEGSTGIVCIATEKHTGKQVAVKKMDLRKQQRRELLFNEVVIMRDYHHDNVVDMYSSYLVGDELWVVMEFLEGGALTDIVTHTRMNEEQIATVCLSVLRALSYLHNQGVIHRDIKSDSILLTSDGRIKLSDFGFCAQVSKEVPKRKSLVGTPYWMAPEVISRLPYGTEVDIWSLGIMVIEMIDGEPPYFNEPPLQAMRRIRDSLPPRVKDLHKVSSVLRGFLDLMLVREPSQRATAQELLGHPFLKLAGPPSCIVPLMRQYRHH
Sequence of Serine/threonine-protein kinase 26 (Homo sapiens) (Q9P289 2-416 limits assumed): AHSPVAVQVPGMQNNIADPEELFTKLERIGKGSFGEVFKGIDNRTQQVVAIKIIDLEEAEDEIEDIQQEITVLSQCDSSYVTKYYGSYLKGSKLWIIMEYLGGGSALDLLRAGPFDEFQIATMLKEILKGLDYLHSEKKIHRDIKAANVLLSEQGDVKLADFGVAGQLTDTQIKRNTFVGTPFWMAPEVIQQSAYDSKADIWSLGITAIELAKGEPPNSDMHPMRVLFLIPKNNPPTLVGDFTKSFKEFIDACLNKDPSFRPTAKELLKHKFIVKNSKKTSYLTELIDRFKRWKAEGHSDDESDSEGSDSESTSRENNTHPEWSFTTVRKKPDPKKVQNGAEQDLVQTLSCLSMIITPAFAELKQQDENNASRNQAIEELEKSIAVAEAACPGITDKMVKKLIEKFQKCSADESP

Take `CCn1c(-c2nonc2N)nc2c(C#CC(C)(C)O)ncc(OC[C@@H]3CCCN3)c21`: the inhibition is -0.64% in assay [1]; -0.64% in assay [2]; 7.58% in [3]; 1.99% in assay [4]; 16.6% in assay [5]; 0.61% in [6]. Further, the inhibition was 4.06% in assay [7], 12.6% in assay [8], 49.8% in assay [9] and 19.1% in assay [10].

Regarding `CCn1c(-c2nonc2N)nc2c(C#CCN)ncc(OCCCN)c21`, the inhibition in assay [1] is 2.79%; in assay [2], -1.61%; in assay [3] it was 2.32%; in assay [4], -1.05%; in assay [5] it was -1.34%; in assay [6] it was -1.06%. Besides, the inhibition in [7] was -0.65%; in assay [8], 3.08%; in assay [9] it was 3.52%; in [10], 17%.

For `CCn1c(-c2nonc2N)nc2c(C#CC(C)(C)O)nc(O[C@@H](CN)c3ccccc3)cc21`, the inhibition in [1] was 10.8%; in assay [2] it was 0.39%; in [3] it was 14%; in [4], 7.41%; in assay [5], 48.9%; in assay [6] it was -0.59%. Further, the inhibition in assay [7] turned out to be 15.6%; in assay [8], 49.1%; in assay [9] it was 62.2%; in assay [10], 59.9%.

With `Fc1ccc(-c2ncn(C3CCNCC3)c2-c2ccnc(Oc3ccccc3)n2)cc1`, the inhibition is 0.32% in assay [1]; 3.79% in assay [2]; 1.88% in [3]; 0.54% in assay [4]; 1.48% in assay [5]; 1.85% in assay [6]. Besides, the inhibition in [7] was 3.31%; in assay [8], 2.66%; in [9], 2.03%; in [10], -8.85%.

Take `COc1cc2c(cc1Nc1nc(Nc3ccsc3C(N)=O)c3cc[nH]c3n1)N(C(=O)CN(C)C)CCC2`: the inhibition is 0.17% in [1]; -0.61% in assay [2]; 0.73% in assay [3]; 1.88% in [4]; 2.11% in assay [5]; 3.92% in [6]. The inhibition in [7] is 7.24%; in assay [8] it was -1%; in assay [9] it was -3.49%; in [10] it was 4.98%.

For `Cc1cc(-c2ccco2)cc(C)c1/C=C/c1cncc(-c2nn[nH]n2)c1`, the inhibition in [1] is 11.6%; in assay [2], 1.26%; in [3], 2.13%; in [4] it was -1.09%; in assay [5] it was -0.44%; in assay [6] it was 0.76%. The inhibition in assay [7] was 0.92%; in [8], -7.1%; in assay [9], -2.25%; in assay [10], 5.79%.

On to `COc1cc(C=NNc2ncnc3c2cnn3Cc2ccccc2)ccc1O`, for which the inhibition in [1] was 2.28%; in [2] it was 0.64%; in assay [3], -2.75%; in assay [4] it was -2.02%; in assay [5] it was -0.63%; in assay [6], -5.99%. Besides, the inhibition is -4.57% in assay [7], -5.56% in assay [9] and -0.81% in [10].

On to `NS(=O)(=O)c1ccc(N/C=C2\C(=O)Nc3ccc4ncsc4c32)cc1`, for which the inhibition is 74.5% in assay [1]; 4.98% in assay [2]; 7.33% in assay [3]; 1.87% in assay [4]; 2.66% in assay [5]; 5.48% in assay [6]. Further, the inhibition was 5.62% in [7], 2.66% in assay [8], 4.51% in [9] and -9.73% in assay [10].

Regarding `Nc1nonc1-c1nc2cnccc2n1C1CCCCC1`, the inhibition is 3.95% in assay [1]; -0.52% in assay [2]; -1.25% in [3]; -2.06% in [4]; -1.54% in [5]; -3.57% in assay [6]. For the same molecule, the inhibition in assay [7] was -2.19%; in [8], -7.66%; in assay [9], -4.63%; in [10], -0.28%.

Turning to `COc1cccc(COc2cc(-n3cnc4ccccc43)sc2C(N)=O)c1`, the inhibition in [1] was -1.08%; in [2], 0.1%; in assay [3], 2.97%; in assay [4], 0.38%; in assay [5], 0.1%; in [6] it was 0.88%. The inhibition in assay [7] was 1.18%; in assay [8] it was -2.95%; in assay [9], -5.64%; in [10], 1.2%.

On to `CCn1c(-c2nonc2N)nc2c(C#CC(C)(C)O)ncc(OCC3CCNCC3)c21`, for which the inhibition in assay [1] was found to be 3.31%; in assay [2], 5.46%; in assay [3], 7.18%; in assay [4], 2.42%; in assay [5], 12.7%; in assay [6] it was 5.37%. Further, the inhibition is 7.15% in [7], 48.8% in assay [8], 76% in assay [9] and 19.2% in assay [10].

As to `COc1cccc(-n2ncc3c(N/N=C/c4ccncc4)ncnc32)c1`, the inhibition in assay [1] turned out to be 7.18%; in assay [2] it was 5.78%; in [3], 7.75%; in assay [4] it was 3.04%; in [5], 2.37%; in assay [6] it was 5.73%. Besides, the inhibition is 5.78% in assay [7], 0.19% in [8], 6.09% in assay [9] and -2.81% in assay [10].

In the case of `NC(=O)c1sc(-n2cnc3cc(C(F)(F)F)ccc32)cc1OCc1ccccc1Br`, the inhibition in assay [1] was 3.19%; in assay [2], 1.15%; in assay [3], 2.03%; in assay [4], -0.71%; in assay [5] it was -1.57%; in assay [6], 1.59%. Further, the inhibition came out at 0.61% in [7], 1.54% in assay [8], 0.39% in assay [9] and 3.56% in assay [10].

As for `NS(=O)(=O)c1ccc(-c2ccc3c(NC(=O)C4CC4)n[nH]c3c2)cc1`, the inhibition is -2.58% in assay [1]; 6.54% in assay [2]; 2.13% in assay [3]; 1.52% in assay [4]; 2.07% in assay [5]; 2.48% in assay [6]. Besides, the inhibition in assay [7] worked out at 4.17%; in [8] it was 1.07%; in assay [9] it was 2.99%; in assay [10], 7.47%.

The values above are taken from ChEMBL document CHEMBL1961873, “Compounds: GSK PKIS; Assays: Nanosyn kinase panel” (2012).
